biological target: COPS5 (UniProt Q92905); assay: log2 ratio of Biotin-Ahx-Ub-VS probe labelling (fragment/DMSO); higher = less target engagement (more negative = stronger competition), active = hit call of the paper (q ≤ 0.05, log2 ratio ≤ -1); details: compound concentration: 200 uM; treatment time: 3 h
Description: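 Competitive ABPP in HEK293T cell lysate. Lysates were treated with each chloroacetamide fragment at 200 µM for 3 h, then with Biotin-Ahx-Ub-VS (0.5 µM, 1 h), NeutrAvidin-enriched and analysed by diaPASEF LC-MS/MS. Protein LFQ was median-normalised; average log2 ratio is fragment/DMSO from an unpaired t-test (n=3 treated, n=44 DMSO). Hits: q ≤ 0.05, log2 ratio ≤ -1, unique peptides ≥ 2.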

COPS5, sequence (Q92905 whole entry, looked up, the tested form may be a part): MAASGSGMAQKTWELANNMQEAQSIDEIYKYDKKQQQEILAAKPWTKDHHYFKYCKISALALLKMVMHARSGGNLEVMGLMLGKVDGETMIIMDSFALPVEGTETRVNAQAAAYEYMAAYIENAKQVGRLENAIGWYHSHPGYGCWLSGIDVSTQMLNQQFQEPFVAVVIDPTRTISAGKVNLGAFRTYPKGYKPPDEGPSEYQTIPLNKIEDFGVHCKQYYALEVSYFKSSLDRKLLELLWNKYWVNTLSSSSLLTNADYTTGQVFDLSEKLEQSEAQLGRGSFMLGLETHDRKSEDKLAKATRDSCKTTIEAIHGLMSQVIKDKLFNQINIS

log2 ratio of Biotin-Ahx-Ub-VS probe labelling, inactive:
COc1ccccc1C(C)NC(=O)CCl (stereo not given) 0.247
O=C(CCl)N1CCOC(c2cccc(F)c2)C1 (stereo not given) -0.0425
Cc1ccc(CN(CCO)C(=O)CCl)cc1 -0.141
O=C(CCl)N1CCN(C(=O)Nc2ccccc2)CC1 -0.0124
CCc1c[nH]c(CNC(=O)CCl)n1.Cl -0.182
CC(NC(=O)CCl)c1cccc(Cl)c1 (stereo not given) -0.0887
O=C(CCl)N1CCC2(CCC(O)CC2)CC1 0.318
O=C(CCl)NC1CCC2(CC1)OCCO2 0.176
Cl.O=C(CCl)N1CCC(Cc2nccs2)C1 (stereo not given) 0.114
Cc1ccc(C)c(NC(=O)CCl)c1 -0.0407
Cc1cc(C2CCCN2C(=O)CCl)nn1C.Cl (stereo not given) 0.0127
O=C(CCl)NC1CCOc2ccccc21 (stereo not given) -0.296
CC(C)n1nccc1NC(=O)CCl 0.0761
Cc1cccc(N2CCC(NC(=O)CCl)C2=O)c1 (stereo not given) -0.0421
O=C(CCl)NCC(=O)N1CCCC1 -0.0202
Cc1cccc(N(CCC#N)C(=O)CCl)c1C -0.0126
Cc1ccc(CNC(=O)CCl)nc1C.Cl 0.0421
CN(CCc1ncc(Br)cn1)C(=O)CCl.Cl 0.2
O=C(CCl)NCCc1cccc2ccccc12 -0.0396
Cc1c(C#N)c(NC(=O)CCl)n(Cc2ccco2)c1C -0.146
O=C(CCl)N[C@H]1CC[C@@H](CO)CC1 0.0798
Cl.O=C(CCl)NCCc1ncc(F)cc1F 0.213
O=C(CCl)NC1CCC(C(F)(F)F)CC1 (stereo not given) -0.114
C/C(=C\CNC(=O)CCl)c1cnn(C)c1.Cl -0.0819
O=C(CCl)NCCC1COCCO1 (stereo not given) -0.0816
O=C(CCl)N1CCCC1c1ccsc1 (stereo not given) -0.0486
Cc1cc(C(=O)NC2CCN(C(=O)CCl)CC2)no1 0.0469
Cc1cccc2nc(CCNC(=O)CCl)cn12.Cl -0.0623
Cc1nc(CNC(=O)CCl)c2ccccn12.Cl -0.109
CNC(=O)C1CCN(C(=O)CCl)CC1 0.16
CC(NC(=O)CCl)c1cc2n(n1)CCCC2.Cl (stereo not given) -0.394
CC1CCc2onc(CNC(=O)CCl)c2C1 (stereo not given) 0.0922
Cl.O=C(CCl)N1CCn2ncc(O)c2C1 0.242
Cc1ccc2nnc(CNC(=O)CCl)n2c1 -0.118
NC(=O)C1CCCN(C(=O)CCl)C1 (stereo not given) 0.0012
O=C(CCl)NCc1ccc2c(c1)OCO2 0.119
Cc1ccn2cc(CNC(=O)CCl)nc2c1.Cl 0.326
Cc1cccc(C)c1NC(=O)CCl 0.194
Cc1ccc(N(C(=O)CCl)C2C=CS(=O)(=O)C2)cc1 (stereo not given) -0.235
O=C(CCl)N1CCOC2(CCC2)CC1 -0.0213

From the supplement of paper PMC11732987, “Enantioselective OTUD7B fragment discovery through chemoproteomics screening and high-throughput optimisation” (Communications Chemistry, 2025)
